Assay [1] can be described thus: qHTS assay to identify aromatase inhibitors - cell viability counter screen (AID 743084).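 Note: cells stimulated with testosterone during compound exposure; nearly all actives have a fitted effect of over 55% in size.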
For assay [2], the target named is Aryl hydrocarbon receptor (Homo sapiens) (UniProt P35869). Nature of the assay: qHTS assay to identify small molecule that activate the aryl hydrocarbon receptor (AhR) signaling pathway (AID 743085).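 For activation: HG2L7.5c1 human HepG2 liver cells with stably integrated DRE-driven firefly reporter; series mostly up to about 70 µM.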 Note: nearly all actives have a fitted effect of over 15% in size. Note: potency is the fitted concentration of half-maximal effect. Summed up:
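A multiplexed format paired cell viability (CellTiter-Fluor fluorescence) with AhR-dependent luciferase output (ONE-Glo luminescence) in the same wells of HepG2 DRE-luc cells after 24 h compound exposure at 37C.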

A short description of assay [3]: qHTS assay to identify small molecule that activate the aryl hydrocarbon receptor (AhR) signaling pathway - cell viability counter screen (AID 743086).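 Note: HepG2 liver cells carrying the AhR DRE luciferase reporter; series mostly up to about 70 µM; nearly all actives have a fitted effect of over 45% in size.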 Summed up: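 HepG2-AhR-luc (HG2L7.5c1) cells, 4000/well, treated 24 h at 37 C with compound; viability measured as CellTiter-Fluor fluorescence after 30 min in the same wells as the luciferase read.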
The target of assay [4] is Peroxisome proliferator-activated receptor gamma (Homo sapiens) (UniProt P37231). As to the kind of experiment: qHTS assay to identify small molecule agonists of the peroxisome proliferator-activated receptor gamma (PPARg) signaling pathway (AID 743094; active = well fitted activation curve with a large enough effect in the signal ratio in the repeat runs, not every such curve was filed as active; the % refers to the signal ratio). Summed up:
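Agonism was assessed in a beta-lactamase reporter system, HEK293H cells with a stably integrated UAS-bla construct under PPARg control; the 17 h treatment at 37C preceded a 1 h room-temperature FRET substrate read.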

For assay [5] the target is unchanged. Nature of the assay: qHTS assay to identify small molecule antagonists of the peroxisome proliferator-activated receptor gamma (PPARg) signaling pathway (AID 743191; calls by dose curve; note: series mostly up to about 63 µM; nearly all actives have a fitted effect of over 30% in size). In a few lines: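 GeneBLAzer PPARg UAS-bla HEK293H cells, 5 h post-plating, exposed to compounds 17 h at 37C. LiveBLAzer B/G FRET substrate added for 1 h at room temperature; beta-lactamase reporter read by fluorescence intensity.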

The nature of assay [6]: qHTS assay to identify small molecule antagonists of the peroxisome proliferator-activated receptor gamma (PPARg) signaling pathway - cell viability counter screen (AID 743194). Note: nearly all actives have a fitted effect of over 55% in size. Summed up: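 Cytotoxicity counter screen in PPARg-bla HEK293H cells, same wells as reporter assay. Compounds plus 50 nM rosiglitazone (final) for 17 h at 37 C, then viability read by CellTiter-Glo luminescence.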

The nature of assay [7]: qHTS assay for small molecule agonists of the antioxidant response element (ARE) signaling pathway (AID 743202; active = well fitted activation curve with a large enough effect in the signal ratio in the repeat runs, not every such curve was filed as active; the % refers to the signal ratio). Summed up:
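HepG2 ARE-bla reporter line, 2,000 cells/well; 5 h preincubation 37 C/5% CO2; compound (DMSO) 16 h 37 C; B/G FRET substrate 2 h RT; fluorescence intensity.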

A short description of assay [8]: qHTS assay for small molecule agonists of the antioxidant response element (ARE) signaling pathway - cell viability counter screen (AID 743203; calls by dose curve; note: nearly all actives have a fitted effect of over 55% in size). Summed up: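 ATP content via CellTiter-Glo luminescence served as the viability measure. Cells: ARE-bla HepG2, 2,000 per well. Exposure: 16 hrs, 37C/5% CO2.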
Assay [9] is described as follows: qHTS assay for small molecule activators of the heat shock response signaling pathway - cell viability counter screen (AID 743209). Note: nearly all actives have a fitted effect of over 50% in size. In a few lines:
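Compounds dissolved in DMSO were added to overnight-plated HSE-bla HeLa cells and left 5 h at 37 C. Cell viability was quantified by luminescence using CellTiter-Glo.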

Assay [10] is described as follows: qHTS assay for small molecule activators of the heat shock response signaling pathway (AID 743210; active = well fitted activation curve with a large enough effect in the signal ratio in the repeat runs, with a control signal flat, not every such curve was filed as active; the % refers to the signal ratio;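 note: HeLa cells with beta-lactamase reporter driven by heat shock elements; series mostly up to about 63 µM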). Summed up:
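Beta-lactamase reporter read-out: FRET substrate fluorescence after 2.5 h at RT, following 5 h compound treatment at 37 C of HeLa cells carrying HSE-driven bla reporter; quantitative HTS format.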

Records with an inconclusive call do not appear. Calls of active or inactive are those of the source. Unless noted, calls come from the whole dose curve; as a rule, active = well fitted curve in the direction sought with a large enough effect in the repeat runs; inconclusive = weak or mixed curves; inactive = no such curve, though single readings can be large; an effect the other way counts as inactive or inconclusive.

Outcome and Potency data for 22 molecules are collected here from PubChem BioAssay (Tox21).

Chain of Peroxisome proliferator-activated receptor gamma (Homo sapiens) (P37231 whole entry, looked up): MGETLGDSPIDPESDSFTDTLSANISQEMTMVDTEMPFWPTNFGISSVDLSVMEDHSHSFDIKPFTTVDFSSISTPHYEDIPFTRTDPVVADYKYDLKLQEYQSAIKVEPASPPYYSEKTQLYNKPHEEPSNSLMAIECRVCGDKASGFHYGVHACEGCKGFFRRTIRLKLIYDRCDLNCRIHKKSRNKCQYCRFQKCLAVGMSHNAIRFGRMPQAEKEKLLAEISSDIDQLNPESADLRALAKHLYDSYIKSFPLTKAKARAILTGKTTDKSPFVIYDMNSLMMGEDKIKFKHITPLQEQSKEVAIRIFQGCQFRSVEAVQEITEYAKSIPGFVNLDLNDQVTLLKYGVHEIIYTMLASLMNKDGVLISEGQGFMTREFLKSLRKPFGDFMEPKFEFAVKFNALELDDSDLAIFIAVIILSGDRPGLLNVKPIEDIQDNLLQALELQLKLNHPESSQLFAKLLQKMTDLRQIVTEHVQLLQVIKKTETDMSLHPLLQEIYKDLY
Chain of Aryl hydrocarbon receptor (Homo sapiens) (P35869 whole entry, looked up): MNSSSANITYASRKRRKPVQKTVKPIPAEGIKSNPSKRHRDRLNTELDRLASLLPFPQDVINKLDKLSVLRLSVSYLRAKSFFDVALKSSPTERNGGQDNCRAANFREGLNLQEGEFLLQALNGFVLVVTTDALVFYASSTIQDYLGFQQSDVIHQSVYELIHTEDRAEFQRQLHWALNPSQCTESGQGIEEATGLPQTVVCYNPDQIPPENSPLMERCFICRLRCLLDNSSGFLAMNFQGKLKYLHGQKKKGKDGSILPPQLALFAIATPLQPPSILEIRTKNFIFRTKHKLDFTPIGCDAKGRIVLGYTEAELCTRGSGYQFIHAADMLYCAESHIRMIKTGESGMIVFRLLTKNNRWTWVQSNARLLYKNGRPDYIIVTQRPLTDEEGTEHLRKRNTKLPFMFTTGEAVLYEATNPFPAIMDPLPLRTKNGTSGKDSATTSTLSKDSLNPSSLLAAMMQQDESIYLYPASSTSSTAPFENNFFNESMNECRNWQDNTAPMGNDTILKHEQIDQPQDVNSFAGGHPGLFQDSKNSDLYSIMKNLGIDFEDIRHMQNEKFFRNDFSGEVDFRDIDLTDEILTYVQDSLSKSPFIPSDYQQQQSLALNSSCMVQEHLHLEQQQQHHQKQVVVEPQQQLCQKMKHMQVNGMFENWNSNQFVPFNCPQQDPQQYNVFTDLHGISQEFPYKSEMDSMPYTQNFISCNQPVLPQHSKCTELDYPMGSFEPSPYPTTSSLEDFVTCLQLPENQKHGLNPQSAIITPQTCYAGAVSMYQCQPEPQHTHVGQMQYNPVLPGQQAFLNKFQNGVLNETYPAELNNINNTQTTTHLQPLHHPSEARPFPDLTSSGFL

For the molecule `O=c1[nH]c(=O)[nH]c(=O)[nH]1`, the outcome in assay [1], in [3], in assay [4], in [6], in [8] and in assay [9] was inactive. Further, the call in [10] was inactive. For the same molecule, the Potency entry in assay [2], in [5] and in [7] was “inactive” each time.

As for `CCCCCCCCCl`, the molecule was called inactive in assay [1], in assay [3], in [4], in [6], in assay [8] and in assay [9]. For the same molecule, the molecule was called inactive in assay [10]. Besides, the Potency result in [2], in assay [5] and in assay [7] was “inactive” throughout.

On to `CCN(CC)c1ccccc1`, for which the result in assay [1], in assay [3], in assay [4], in [6], in assay [8] and in assay [9] was inactive. The outcome in [10] was inactive. The Potency entry in assay [2], in assay [5] and in assay [7] was “inactive” each time.

With `CN(C)CCO`, the molecule was classed as inactive in [1], in assay [3], in assay [4], in assay [6], in assay [8] and in [9]. In assay [10], the result was inactive. Besides, the Potency entry in assay [2], in [5] and in [7] was “inactive” in each case.

As to `C1CC2OC2CC1C1CO1` (stereo not given), the outcome in [1], in assay [3], in [4], in assay [6], in assay [8] and in [9] was inactive. Also, the outcome in [10] was inactive. The Potency entry in assay [2], in assay [5] and in assay [7] was “inactive” each time.

As to `CN=C=S`, the outcome in assay [1], in assay [3], in assay [4], in assay [6], in [8] and in assay [9] was inactive. Moreover, the call in [10] was inactive. The Potency entry in assay [2], in assay [5] and in assay [7] was “inactive” each time.

As for `Cc1cc(Cl)ccc1O`, the molecule was called inactive in assay [1], in assay [3], in [4], in assay [6], in [8] and in [9]. Also, the molecule was called inactive in assay [10]. In addition, the Potency result in [2], in assay [5] and in assay [7] was “inactive” throughout.

With `CC(C)C1(C)N=C(c2nc3ccccc3cc2C(=O)O)NC1=O` (stereo not given), the result in assay [1], in assay [3], in assay [4], in assay [6], in assay [8] and in assay [9] was inactive. Moreover, in assay [10], the call was inactive. In addition, the Potency result in assay [2], in [5] and in assay [7] was “inactive” throughout.

As for `CCCCOC(=O)c1ccccc1C(=O)OCCCC`, the outcome in assay [1], in [3], in assay [4], in [6], in assay [8] and in assay [9] was inactive. The molecule was classed as inactive in assay [10]. Besides, the Potency entry in assay [2], in assay [5] and in assay [7] was “inactive” in each case.

In the case of `Clc1ccc(Cl)cc1`, the outcome in assay [1], in [3], in [4], in assay [6], in assay [8] and in assay [9] was inactive. In assay [10], the result was inactive. Moreover, the Potency entry in [2], in assay [5] and in [7] was “inactive” in each case.

Consider `CC(C)N1C(=O)c2ccccc2NS1(=O)=O`, for which the result in assay [1], in [3], in assay [4], in [6], in [8] and in [9] was inactive. Moreover, the call in [10] was inactive. Moreover, the Potency entry in [2], in [5] and in [7] was “inactive” throughout.

As for `CN(N=O)c1ccccc1`, the call in [1], in [3], in assay [4], in assay [6], in assay [8] and in assay [9] was inactive. For the same molecule, the molecule was called inactive in assay [10]. Also, the Potency result in assay [2], in assay [5] and in assay [7] was “inactive” throughout.

On to `Nc1c(Cl)c(Cl)nc(C(=O)O)c1Cl`, for which the outcome in [1], in assay [3], in assay [4], in assay [6], in [8] and in [9] was inactive. Also, the call in assay [10] was inactive. Moreover, the Potency in [2] is 34 µM (active). Moreover, the Potency result in assay [5] and in [7] was “inactive” throughout.

As for `CCCCCOC(=O)c1ccccc1C(=O)OCCCCC`, the molecule was classed as inactive in assay [1], in assay [3], in assay [4], in [6], in assay [8] and in assay [9]. In assay [10], the molecule was called inactive. The Potency result in assay [2], in assay [5] and in assay [7] was “inactive” each time.

With `CCN(CC)CCO`, the molecule was called inactive in [1], in assay [3], in assay [4], in assay [6], in assay [8] and in assay [9]. In addition, the call in assay [10] was inactive. Moreover, the Potency result in [2], in assay [5] and in assay [7] was “inactive” each time.

In the case of `Clc1cccc(Cl)c1Cl`, the result in assay [1], in assay [3], in [4], in [6], in assay [8] and in [9] was inactive. Further, the molecule was called inactive in [10]. The Potency result in assay [2], in [5] and in assay [7] was “inactive” each time.

For `CCCN(CCC)N=O`, the result in assay [1], in [3], in [4], in assay [6], in assay [8] and in assay [9] was inactive. Further, the molecule was classed as inactive in assay [10]. Besides, the Potency result in assay [2], in assay [5] and in [7] was “inactive” in each case.

Turning to `Cc1[nH]c(=O)n(C(C)(C)C)c(=O)c1Cl`, the call in assay [1], in [3], in [4], in assay [6], in assay [8] and in assay [9] was inactive. Further, the molecule was called inactive in assay [10]. Moreover, the Potency entry in assay [2], in assay [5] and in assay [7] was “inactive” throughout.

Consider `Nc1ccc(Cc2ccc(N)cc2)cc1`, for which the result in assay [1], in [3], in assay [4], in assay [6], in assay [8] and in [9] was inactive. Besides, the molecule was classed as inactive in assay [10]. Further, the Potency in assay [2] is 30.1 µM (active). Besides, the Potency entry in assay [5] and in assay [7] was “inactive” throughout.

For `[O-][Cl+2]([O-])O`, the result in assay [1], in assay [3], in assay [4], in assay [6], in assay [8] and in [9] was inactive. Also, in assay [10], the result was inactive. Besides, the Potency entry in assay [2], in assay [5] and in assay [7] was “inactive” in each case.

Regarding `Cc1ccc([N+](=O)[O-])cc1C`, the molecule was classed as inactive in [1], in assay [3], in [4], in assay [6], in assay [8] and in assay [9]. The call in [10] was inactive. The Potency result in assay [2], in assay [5] and in [7] was “inactive” each time.

Turning to `CCCCN(CC)C(=O)SCCC`, the result in assay [1], in assay [3], in [4], in assay [6], in assay [8] and in [9] was inactive. The molecule was called inactive in [10]. In addition, the Potency result in assay [2], in [5] and in assay [7] was “inactive” each time.
